About 7,900 targets were measured; listed, in parts, are those with a hit and a random draw of the rest. About 0.6% of all pairs of compound and target were hits.
Assays:
Assay in all cases: log2 fold change, soluble protein after heating vs DMSO (PISA); higher = thermal stabilisation; K562 cells, 10 uM, 30 min; active = over 0.2 and 3.5 SD of the protein, either way, in both replicates (recomputed)
[1] = compound: COC1=CC=C(C=C1)CN2C=CC3=C2C=C(C=C3)C(=O)NO
Method in brief: (§1)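 For each measurement, 10 μM compound was applied for 30 min to K562 cells at 2×10^6 cells/mL. Aliquots were heated for 3 min across 48°C-58°C, pooled, and extracted in PBS with 0.5% NP-40 at 4°C; the supernatant after 21,000xg for 90 min was soluble protein. This was quantified by TMTpro 16plex LC-MS/MS with channel sums equalised, and thermal stability was reported relative to control samples from duplicates, on a log2 fold-change scale.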

filanesib = compound: CON(C)C(=O)N1N=C(c2cc(F)ccc2F)S[C@@]1(CCCN)c1ccccc1 [filanesib]
Method in brief: as §1

zotarolimus = compound: CO[C@H]1C[C@@H]2CC[C@@H](C)[C@@](O)(O2)C(=O)C(=O)N2CCCC[C@H]2C(=O)O[C@H]([C@H](C)C[C@@H]2CC[C@H](n3cnnn3)[C@H](OC)C2)CC(=O)[C@H](C)/C=C(\C)[C@@H](O)[C@@H](OC)C(=O)[C@H](C)C[C@H](C)/C=C/C=C/C=C/1C [zotarolimus]
Method in brief: as §1

idasanutlin = compound: COc1cc(C(=O)O)ccc1NC(=O)[C@@H]1N[C@@H](CC(C)(C)C)[C@](C#N)(c2ccc(Cl)cc2F)[C@H]1c1cccc(Cl)c1F [idasanutlin]
Method in brief: as §1

alisertib = compound: COc1cc(Nc2ncc3c(n2)-c2ccc(Cl)cc2C(c2c(F)cccc2OC)=NC3)ccc1C(=O)O [alisertib]
Method in brief: as §1

[2] = compound: COc1cc2nc(-c3cc(F)ccc3O)nc(N[C@@H]3CNC[C@H]3C(C)(C)O)c2cc1OC
Method in brief: as §1

gefitinib = compound: COc1cc2ncnc(Nc3ccc(F)c(Cl)c3)c2cc1OCCCN1CCOCC1 [gefitinib]
Method in brief: as §1

[3] = compound: COc1cccc2cc(-c3nc([C@H]4CC[C@H](C(=O)O)CC4)n4ncnc(N)c34)[nH]c12
Method in brief: as §1

lapatinib = compound: CS(=O)(=O)CCNCc1ccc(-c2ccc3ncnc(Nc4ccc(OCc5cccc(F)c5)c(Cl)c4)c3c2)o1 [lapatinib]
Method in brief: as §1

pictilisib = compound: CS(=O)(=O)N1CCN(Cc2cc3nc(-c4cccc5[nH]ncc45)nc(N4CCOCC4)c3s2)CC1 [pictilisib]
Method in brief: as §1

[4] = compound: CS(=O)(=O)c1ccc(-c2cnc(N)c(C(=O)Nc3ccccc3)n2)cc1
Method in brief: as §1

crizotinib = compound: C[C@@H](Oc1cc(-c2cnn(C3CCNCC3)c2)cnc1N)c1c(Cl)ccc(F)c1Cl [crizotinib]
Method in brief: as §1

[5] = compound: C[C@@H]1COCCN1C2=NC(=NC(=C2)C3(CC3)S(=O)(=O)C)C4=C5C=CNC5=CC=C4
Method in brief: as §1

[6] = compound: C[C@H](C1=CC=C(C=C1)C(=O)NC2=C3C=CNC3=NC=C2)N
Method in brief: as §1

duvelisib = compound: C[C@H](Nc1ncnc2nc[nH]c12)c1cc2cccc(Cl)c2c(=O)n1-c1ccccc1 [duvelisib]
Method in brief: as §1

gandotinib = compound: Cc1cc(Nc2cc(CN3CCOCC3)c3nc(C)c(Cc4ccc(Cl)cc4F)n3n2)n[nH]1 [gandotinib]
Method in brief: as §1

tozasertib = compound: Cc1cc(Nc2cc(N3CCN(C)CC3)nc(Sc3ccc(NC(=O)C4CC4)cc3)n2)n[nH]1 [tozasertib]
Method in brief: as §1

[7] = compound: Cc1cc(SCc2sc(-c3ccc(C(F)(F)F)cc3)nc2C)ccc1OCC(=O)O
Method in brief: as §1

doramapimod = compound: Cc1ccc(-n2nc(C(C)(C)C)cc2NC(=O)Nc2ccc(OCCN3CCOCC3)c3ccccc23)cc1 [doramapimod]
Method in brief: as §1

ispinesib = compound: Cc1ccc(C(=O)N(CCCN)[C@@H](c2nc3cc(Cl)ccc3c(=O)n2Cc2ccccc2)C(C)C)cc1 [ispinesib]
Method in brief: as §1

Measured: log2 fold change

GLA (UniProt P06280)
Chain of UniProt P06280 (P06280 whole entry, looked up): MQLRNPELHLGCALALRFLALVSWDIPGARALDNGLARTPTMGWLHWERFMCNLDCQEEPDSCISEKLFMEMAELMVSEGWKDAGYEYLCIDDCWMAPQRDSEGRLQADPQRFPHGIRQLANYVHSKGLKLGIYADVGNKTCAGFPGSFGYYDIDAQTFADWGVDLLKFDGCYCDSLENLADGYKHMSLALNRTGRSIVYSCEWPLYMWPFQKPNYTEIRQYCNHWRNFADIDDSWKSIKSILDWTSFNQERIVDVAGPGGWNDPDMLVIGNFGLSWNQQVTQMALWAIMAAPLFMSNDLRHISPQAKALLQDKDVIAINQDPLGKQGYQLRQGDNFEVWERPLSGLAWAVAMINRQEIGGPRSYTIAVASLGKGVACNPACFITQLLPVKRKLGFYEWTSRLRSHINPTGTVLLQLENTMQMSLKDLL
inactive: [1] 0.033 | filanesib -0.048 | zotarolimus -0.003 | idasanutlin 0.06 | alisertib -0.089 | [2] 0.018 | gefitinib -0.011 | [3] 0.01 | lapatinib -0.026 | pictilisib -0.06 | [4] -0.033 | crizotinib -0.205 | [5] -0.019 | [6] 0.018 | duvelisib -0.027 | gandotinib -0.066 | tozasertib -0.03 | [7] 0.034 | doramapimod -0.036 | ispinesib -0.148

HSD17B12 (UniProt Q53GQ0)
Chain of UniProt Q53GQ0 (Q53GQ0 whole entry, looked up): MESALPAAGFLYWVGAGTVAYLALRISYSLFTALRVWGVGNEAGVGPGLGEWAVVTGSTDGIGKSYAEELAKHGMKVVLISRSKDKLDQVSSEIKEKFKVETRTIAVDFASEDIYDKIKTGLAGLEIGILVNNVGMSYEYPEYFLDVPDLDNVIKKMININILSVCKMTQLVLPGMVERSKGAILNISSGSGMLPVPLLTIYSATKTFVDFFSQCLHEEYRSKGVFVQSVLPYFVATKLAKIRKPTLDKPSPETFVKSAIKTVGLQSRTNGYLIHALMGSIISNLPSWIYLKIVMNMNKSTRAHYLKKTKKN
active: lapatinib 0.369 | gandotinib 0.371
inactive: [1] 0.069 | filanesib -0.013 | zotarolimus 0.03 | idasanutlin -0.169 | alisertib 0.003 | [2] 0.135 | gefitinib 0.103 | [3] 0.045 | pictilisib 0.102 | [4] 0.046 | crizotinib 0.191 | [5] 0.012 | [6] -0.061 | duvelisib 0.063 | tozasertib -0.018 | [7] 0.055 | doramapimod -0.009 | ispinesib 0.243

GGT7 (UniProt Q9UJ14)
Chain of UniProt Q9UJ14 (Q9UJ14 whole entry, looked up): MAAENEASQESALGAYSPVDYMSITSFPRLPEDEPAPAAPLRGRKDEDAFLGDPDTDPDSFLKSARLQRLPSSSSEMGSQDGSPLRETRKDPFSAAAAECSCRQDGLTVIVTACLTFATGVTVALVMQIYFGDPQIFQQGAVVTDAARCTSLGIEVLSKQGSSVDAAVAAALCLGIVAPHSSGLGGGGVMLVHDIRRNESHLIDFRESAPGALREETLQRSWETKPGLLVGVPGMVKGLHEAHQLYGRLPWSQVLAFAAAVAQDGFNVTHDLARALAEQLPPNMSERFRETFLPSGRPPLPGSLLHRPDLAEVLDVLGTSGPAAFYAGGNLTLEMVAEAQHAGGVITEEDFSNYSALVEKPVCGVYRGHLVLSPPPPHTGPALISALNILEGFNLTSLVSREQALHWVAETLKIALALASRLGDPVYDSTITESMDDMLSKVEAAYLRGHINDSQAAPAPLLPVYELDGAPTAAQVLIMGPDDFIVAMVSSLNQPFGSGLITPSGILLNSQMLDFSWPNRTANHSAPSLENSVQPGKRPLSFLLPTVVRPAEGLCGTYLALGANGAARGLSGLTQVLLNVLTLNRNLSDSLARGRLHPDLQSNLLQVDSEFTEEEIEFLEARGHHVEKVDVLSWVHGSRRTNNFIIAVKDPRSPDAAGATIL
inactive: [1] 0.044 | filanesib 0.081 | zotarolimus -0.03 | idasanutlin -0.039 | alisertib -0.07 | [2] -0.098 | gefitinib 0.055 | [3] 0.05 | lapatinib -0.062 | pictilisib 0.143 | [4] 0.035 | crizotinib 0.013 | [5] -0.128 | [6] 0.013 | duvelisib -0.045 | gandotinib -0.03 | tozasertib -0.049 | [7] -0.091 | doramapimod 0.023 | ispinesib -0.032

FECH isoform 2 (UniProt P22830)
Chain of UniProt P22830 (P22830 whole entry, looked up): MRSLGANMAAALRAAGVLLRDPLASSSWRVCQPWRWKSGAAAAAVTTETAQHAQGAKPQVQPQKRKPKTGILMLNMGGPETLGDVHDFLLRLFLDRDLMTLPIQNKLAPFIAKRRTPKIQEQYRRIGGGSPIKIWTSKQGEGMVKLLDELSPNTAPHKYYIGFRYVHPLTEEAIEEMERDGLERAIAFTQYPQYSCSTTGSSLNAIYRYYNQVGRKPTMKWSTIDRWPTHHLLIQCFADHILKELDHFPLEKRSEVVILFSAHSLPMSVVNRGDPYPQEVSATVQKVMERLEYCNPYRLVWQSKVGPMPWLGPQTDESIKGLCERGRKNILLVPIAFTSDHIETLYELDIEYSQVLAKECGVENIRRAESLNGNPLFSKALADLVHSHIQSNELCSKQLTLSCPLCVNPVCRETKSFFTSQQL
inactive: [1] 0.159 | filanesib -0.188 | zotarolimus 0.082 | idasanutlin -0.127 | alisertib -0.185 | [2] 0.363 | gefitinib 0.153 | [3] 0.062 | lapatinib 0.269 | pictilisib 0.396 | [4] 0.527 | crizotinib 0.021 | [5] 0.161 | [6] -0.12 | duvelisib 0.263 | gandotinib 0.178 | tozasertib 0.162 | [7] 0.029 | doramapimod 0.071 | ispinesib -0.37

GATD1 (UniProt Q8NB37)
Chain of UniProt Q8NB37 (Q8NB37 whole entry, looked up): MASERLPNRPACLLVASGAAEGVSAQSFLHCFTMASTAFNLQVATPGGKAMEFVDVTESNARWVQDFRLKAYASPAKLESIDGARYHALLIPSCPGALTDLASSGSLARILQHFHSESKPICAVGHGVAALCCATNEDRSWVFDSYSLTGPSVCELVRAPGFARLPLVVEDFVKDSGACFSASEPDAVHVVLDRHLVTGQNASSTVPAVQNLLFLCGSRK
inactive: [1] -0.104 | filanesib 0.022 | zotarolimus -0.004 | idasanutlin -0.038 | alisertib -0.001 | [2] 0.018 | gefitinib -0.014 | [3] 0.052 | lapatinib -0.064 | pictilisib 0.08 | [4] -0.026 | crizotinib 0.023 | [5] -0.256 | [6] 0.012 | duvelisib 0.124 | gandotinib 0.052 | tozasertib -0.075 | [7] 0.033 | doramapimod 0.163 | ispinesib -0.005

FMC1 (UniProt Q96HJ9)
Chain of UniProt Q96HJ9 (Q96HJ9 whole entry, looked up): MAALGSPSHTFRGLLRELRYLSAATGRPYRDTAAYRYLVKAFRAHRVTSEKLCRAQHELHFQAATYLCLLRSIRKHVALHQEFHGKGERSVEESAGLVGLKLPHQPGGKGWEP
inactive: [1] 0.068 | filanesib -0.037 | zotarolimus -0.101 | idasanutlin -0.091 | alisertib -0.042 | [2] -0.008 | gefitinib 0.06 | [3] 0.023 | lapatinib -0.018 | pictilisib 0.024 | [4] 0.021 | crizotinib 0.195 | [5] -0.157 | [6] 0.082 | duvelisib -0.046 | gandotinib 0.024 | tozasertib -0.058 | [7] -0.018 | doramapimod -0.137 | ispinesib -0.314

HECTD1 (UniProt Q9ULT8)
inactive: [1] -0.039 | filanesib 0.091 | zotarolimus 0.023 | idasanutlin 0.047 | alisertib 0.087 | [2] -0.04 | gefitinib -0.016 | [3] -0.132 | lapatinib 0.096 | pictilisib 0.02 | [4] -0.034 | crizotinib 0.084 | [5] 0.129 | [6] 0.072 | duvelisib -0.091 | gandotinib -0.062 | tozasertib 0.002 | [7] 0.06 | doramapimod -0.062 | ispinesib -0.126

HSPA8 (UniProt E9PK54)
inactive: [1] 0.011 | filanesib 0.033 | zotarolimus -0.015 | idasanutlin -0.037 | alisertib -0.186 | [2] -0.208 | gefitinib -0.077 | [3] -0.002 | lapatinib 0.17 | pictilisib -0.071 | [4] -0.05 | crizotinib -0.023 | [5] -0.272 | [6] 0.334 | duvelisib -0.05 | gandotinib 0.01 | tozasertib 0.033 | [7] 0.088 | doramapimod 0.143 | ispinesib 0.012

FIS1 (UniProt Q9Y3D6)
Chain of UniProt Q9Y3D6 (Q9Y3D6 whole entry, looked up): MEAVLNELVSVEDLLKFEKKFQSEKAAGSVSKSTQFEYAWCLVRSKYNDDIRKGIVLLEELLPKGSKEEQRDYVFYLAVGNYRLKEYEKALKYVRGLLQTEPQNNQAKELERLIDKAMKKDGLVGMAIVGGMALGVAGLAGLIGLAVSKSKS
active: [6] -0.286
inactive: [1] -0.016 | filanesib -0.008 | zotarolimus 0.153 | idasanutlin -0.047 | alisertib -0.034 | [2] 0.061 | gefitinib -0.025 | [3] 0.069 | lapatinib 0.008 | pictilisib 0.071 | [4] -0.017 | crizotinib 0.045 | [5] 0.037 | duvelisib -0.143 | gandotinib 0.032 | tozasertib 0.079 | [7] 0.071 | doramapimod 0.02 | ispinesib -0.007

GLUL (UniProt P15104)
Chain of UniProt P15104 (P15104 whole entry, looked up): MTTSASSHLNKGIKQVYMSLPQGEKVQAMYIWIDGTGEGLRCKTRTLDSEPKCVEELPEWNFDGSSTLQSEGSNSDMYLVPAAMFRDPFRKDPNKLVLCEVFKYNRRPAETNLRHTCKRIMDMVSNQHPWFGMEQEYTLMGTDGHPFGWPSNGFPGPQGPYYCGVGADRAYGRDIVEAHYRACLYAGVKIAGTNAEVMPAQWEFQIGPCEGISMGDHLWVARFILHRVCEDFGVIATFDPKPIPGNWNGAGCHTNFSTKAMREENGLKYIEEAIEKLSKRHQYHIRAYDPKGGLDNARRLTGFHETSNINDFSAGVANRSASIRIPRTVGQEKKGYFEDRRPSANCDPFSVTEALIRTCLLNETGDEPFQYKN
active: [3] -0.225 | [5] -0.267
inactive: [1] 0.11 | filanesib 0.002 | zotarolimus -0.154 | idasanutlin 0.032 | alisertib -0.013 | [2] -0.061 | gefitinib 0.01 | lapatinib -0.032 | pictilisib -0.001 | [4] -0.07 | crizotinib 0.008 | [6] 0.062 | duvelisib 0.035 | gandotinib -0.014 | tozasertib -0.014 | [7] -0.047 | doramapimod -0.126 | ispinesib 0.005

GALNT2 (UniProt Q10471)
Chain of UniProt Q10471 (Q10471 whole entry, looked up): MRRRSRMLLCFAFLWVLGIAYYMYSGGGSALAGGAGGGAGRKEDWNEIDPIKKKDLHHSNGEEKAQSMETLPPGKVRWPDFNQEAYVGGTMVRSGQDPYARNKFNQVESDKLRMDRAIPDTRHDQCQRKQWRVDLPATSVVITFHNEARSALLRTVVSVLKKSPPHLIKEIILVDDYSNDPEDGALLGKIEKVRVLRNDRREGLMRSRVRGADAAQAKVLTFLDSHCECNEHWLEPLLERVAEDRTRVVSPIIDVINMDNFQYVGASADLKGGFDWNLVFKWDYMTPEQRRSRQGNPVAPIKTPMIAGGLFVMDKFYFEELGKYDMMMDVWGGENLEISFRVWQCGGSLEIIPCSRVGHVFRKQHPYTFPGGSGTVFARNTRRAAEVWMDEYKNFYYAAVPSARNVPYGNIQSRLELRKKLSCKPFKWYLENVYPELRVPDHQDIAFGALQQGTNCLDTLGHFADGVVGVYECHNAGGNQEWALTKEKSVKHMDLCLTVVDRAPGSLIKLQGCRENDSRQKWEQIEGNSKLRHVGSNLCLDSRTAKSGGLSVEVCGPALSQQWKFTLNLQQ
inactive: [1] 0.018 | filanesib -0.025 | zotarolimus 0.043 | idasanutlin -0.065 | alisertib -0.03 | [2] -0.042 | gefitinib 0.059 | [3] -0.012 | lapatinib 0.036 | pictilisib -0.01 | [4] 0.056 | crizotinib -0.005 | [5] 0.093 | [6] -0.015 | duvelisib 0.05 | gandotinib -0.024 | tozasertib -0.065 | [7] 0.022 | doramapimod -0.001 | ispinesib 0.034

GHDC (UniProt Q8N2G8)
Chain of UniProt Q8N2G8 (Q8N2G8 whole entry, looked up): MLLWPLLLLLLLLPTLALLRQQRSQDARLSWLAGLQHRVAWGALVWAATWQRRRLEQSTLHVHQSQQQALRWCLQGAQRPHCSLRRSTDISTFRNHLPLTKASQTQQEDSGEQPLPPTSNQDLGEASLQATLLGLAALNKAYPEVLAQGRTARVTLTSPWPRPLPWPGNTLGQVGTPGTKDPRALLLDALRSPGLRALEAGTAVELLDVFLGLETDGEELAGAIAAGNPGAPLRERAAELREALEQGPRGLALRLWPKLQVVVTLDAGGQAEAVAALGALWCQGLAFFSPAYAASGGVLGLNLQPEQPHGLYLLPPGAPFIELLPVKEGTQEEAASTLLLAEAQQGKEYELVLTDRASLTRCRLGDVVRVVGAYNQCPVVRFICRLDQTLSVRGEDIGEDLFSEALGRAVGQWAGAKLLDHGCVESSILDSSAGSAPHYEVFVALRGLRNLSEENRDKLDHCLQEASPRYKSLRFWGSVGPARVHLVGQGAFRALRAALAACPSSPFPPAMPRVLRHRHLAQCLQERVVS
inactive: [1] -0.026 | filanesib -0.127 | zotarolimus 0.021 | idasanutlin 0.061 | alisertib -0.057 | [2] -0.13 | gefitinib 0.037 | [3] 0.087 | lapatinib 0.042 | pictilisib 0.042 | [4] 0.041 | crizotinib -0.02 | [5] 0.021 | [6] -0.074 | duvelisib 0.043 | gandotinib 0.002 | tozasertib -0.01 | [7] -0.039 | doramapimod -0.041 | ispinesib -0.132

FBL (UniProt P22087)
Chain of UniProt P22087 (P22087 whole entry, looked up): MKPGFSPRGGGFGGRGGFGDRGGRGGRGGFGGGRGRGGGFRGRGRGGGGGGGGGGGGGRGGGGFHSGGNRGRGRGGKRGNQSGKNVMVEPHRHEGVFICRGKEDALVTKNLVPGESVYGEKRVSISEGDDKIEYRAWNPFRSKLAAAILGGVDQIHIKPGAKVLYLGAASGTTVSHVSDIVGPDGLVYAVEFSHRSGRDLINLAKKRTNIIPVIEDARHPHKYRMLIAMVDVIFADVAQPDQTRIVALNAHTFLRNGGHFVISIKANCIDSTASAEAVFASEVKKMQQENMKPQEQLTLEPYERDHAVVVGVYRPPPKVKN
inactive: [1] -0.154 | filanesib 0.664 | zotarolimus 0.034 | idasanutlin 0.441 | alisertib 0.006 | [2] 0.077 | gefitinib 0.059 | [3] -0.069 | lapatinib 0.11 | pictilisib -0.093 | [4] -0.054 | crizotinib 0.075 | [5] -0.266 | [6] 0.379 | duvelisib -0.084 | gandotinib 0.124 | tozasertib -0.043 | [7] -0.01 | doramapimod 0.279 | ispinesib 0.097

GLS (UniProt O94925)
inactive: [1] 0.009 | filanesib 0.029 | zotarolimus 0.027 | idasanutlin -0.192 | alisertib 0.143 | [2] 0.22 | gefitinib 0.033 | [3] -0.009 | lapatinib -0.052 | pictilisib 0.049 | [4] 0.033 | crizotinib 0.05 | [5] 0.209 | [6] -0.049 | duvelisib 0.053 | gandotinib -0.17 | tozasertib 0.012 | [7] 0.054 | doramapimod -0.105 | ispinesib 0.118

HNRNPH2 (UniProt P55795)
Chain of UniProt P55795 (P55795 whole entry, looked up): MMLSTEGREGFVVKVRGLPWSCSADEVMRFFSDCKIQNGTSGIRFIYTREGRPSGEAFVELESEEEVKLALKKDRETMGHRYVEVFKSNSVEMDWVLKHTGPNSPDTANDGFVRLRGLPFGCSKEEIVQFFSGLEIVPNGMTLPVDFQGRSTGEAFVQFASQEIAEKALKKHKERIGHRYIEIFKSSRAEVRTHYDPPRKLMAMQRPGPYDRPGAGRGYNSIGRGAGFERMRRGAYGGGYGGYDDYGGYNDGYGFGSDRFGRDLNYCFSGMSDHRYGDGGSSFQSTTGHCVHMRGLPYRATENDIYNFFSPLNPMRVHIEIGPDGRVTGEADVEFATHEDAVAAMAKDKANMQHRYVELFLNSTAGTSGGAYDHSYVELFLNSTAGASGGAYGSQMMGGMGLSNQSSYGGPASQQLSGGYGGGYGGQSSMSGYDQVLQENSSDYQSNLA
inactive: [1] 0.003 | filanesib 0.033 | zotarolimus 0.079 | idasanutlin 0.001 | alisertib 0.058 | [2] -0.231 | gefitinib 0.02 | [3] -0.079 | lapatinib 0.057 | pictilisib -0.021 | [4] 0.029 | crizotinib -0.171 | [5] 0.096 | [6] -0.023 | duvelisib 0.054 | gandotinib 0.06 | tozasertib 0.113 | [7] 0.177 | doramapimod -0.024 | ispinesib -0.159

HBA1 (UniProt P69905)
Chain of UniProt P69905 (P69905 whole entry, looked up): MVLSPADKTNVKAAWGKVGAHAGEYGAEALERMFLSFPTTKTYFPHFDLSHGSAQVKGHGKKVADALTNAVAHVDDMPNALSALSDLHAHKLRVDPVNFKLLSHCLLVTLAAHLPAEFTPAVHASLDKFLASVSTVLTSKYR
inactive: [1] -0.037 | filanesib 0.02 | zotarolimus 0.068 | idasanutlin -0.044 | alisertib -0.093 | [2] -0.154 | gefitinib 0.032 | [3] 0.079 | lapatinib 0.036 | pictilisib -0.088 | [4] 0.009 | crizotinib 0.097 | [5] 0.213 | [6] -0.058 | duvelisib 0.094 | gandotinib 0.025 | tozasertib 0.081 | [7] 0.004 | doramapimod 0 | ispinesib 0.24
